Reference: PubChem BioAssay AID2227 (Johns Hopkins Ion Channel Center, 2009)
In all, about 310,000 compounds went through this assay and about 1,300 (0.42%) were called active.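 Rule for the calls: active = B-score of calcium response area above 5 SD of library B-scores, with initial fluorescence ratio within 5 SD of library; inactive = the rest.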 The sample as a whole holds a higher share of actives than the screen did.

Each compound was assayed against Short transient receptor potential channel 4 (Mus musculus) (UniProt Q9QUQ5) (assay: TRPC4 channel potentiators under submaximal DAMGO – cell-based, mouse TRPC4beta, HEK293 mu-opioid, Fluo-4 calcium, primary screen (AID 2227;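 for B-score: B-score of integrated fluorescence ratio over time as area under calcium response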)). Conditions: DAMGO EC20, Fluo-4 Ca2+ flux, at 10 µM; hits give high values.
Sequence of Short transient receptor potential channel 4 (Mus musculus) (Q9QUQ5 whole entry, looked up): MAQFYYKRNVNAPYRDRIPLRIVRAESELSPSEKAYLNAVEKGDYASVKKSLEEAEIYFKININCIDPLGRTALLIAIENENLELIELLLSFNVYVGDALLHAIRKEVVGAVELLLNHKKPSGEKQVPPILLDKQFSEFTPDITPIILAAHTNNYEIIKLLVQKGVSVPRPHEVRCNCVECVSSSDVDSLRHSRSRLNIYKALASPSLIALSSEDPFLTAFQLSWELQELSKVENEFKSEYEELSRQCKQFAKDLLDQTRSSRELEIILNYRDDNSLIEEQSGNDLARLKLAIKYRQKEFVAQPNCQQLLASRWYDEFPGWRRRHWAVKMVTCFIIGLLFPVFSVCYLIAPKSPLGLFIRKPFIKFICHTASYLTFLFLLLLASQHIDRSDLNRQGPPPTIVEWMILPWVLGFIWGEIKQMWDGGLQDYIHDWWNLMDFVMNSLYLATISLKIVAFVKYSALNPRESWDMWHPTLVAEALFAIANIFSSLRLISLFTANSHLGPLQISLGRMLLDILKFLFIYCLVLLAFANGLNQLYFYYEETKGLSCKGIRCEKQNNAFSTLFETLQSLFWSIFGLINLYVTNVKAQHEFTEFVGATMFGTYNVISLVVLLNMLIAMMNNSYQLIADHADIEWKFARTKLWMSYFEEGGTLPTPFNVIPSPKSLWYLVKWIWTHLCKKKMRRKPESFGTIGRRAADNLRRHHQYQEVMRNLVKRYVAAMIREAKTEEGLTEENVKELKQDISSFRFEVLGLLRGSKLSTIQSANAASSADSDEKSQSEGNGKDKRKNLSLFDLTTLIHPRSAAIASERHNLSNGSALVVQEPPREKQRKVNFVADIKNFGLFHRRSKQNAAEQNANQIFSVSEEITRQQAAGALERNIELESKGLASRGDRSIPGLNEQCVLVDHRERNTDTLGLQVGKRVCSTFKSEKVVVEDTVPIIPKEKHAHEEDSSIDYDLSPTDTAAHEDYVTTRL
For `OC(CNCC1CCCO1)Cn1c2ccc(Br)cc2c2cc(Br)ccc21` (centres undefined), the B-score was 17 (active). `C/C(=N\NC(=S)NC1CCCCC1)c1ccc(C)o1` was tested, and the B-score was “inactive”. `CC(=O)O[C@]1(C(C)=O)CC[C@H]2[C@@H]3C=C(C)C4=CC(=O)CC[C@]4(C)[C@H]3CC[C@@]21C` was tested, and the B-score was “inactive”. In the case of `CC(=O)c1c(C)n(-c2ccc(N(C)C)cc2)c2ccc(OCC(N)=O)cc12`, the B-score is reported as “inactive”. For `CC(C)CC(COCc1ccc(Cl)cc1)N1CCN(C(=O)c2ccc(C(F)(F)F)cc2)CCC1=O` (centres undefined), the B-score was “inactive”. In the case of `COc1ccccc1CNS(=O)(=O)CC12CCC(CC1=O)C2(C)C` (centres undefined), the B-score is reported as “inactive”. `CCOc1ccc(NS(=O)(=O)c2ccc(C)c(C(N)=O)c2)cc1` was tested, and the B-score was “inactive”. In the case of `CC(=O)Nc1ccc(S(=O)(=O)N2CCN(CCCOc3cc(C)ccc3C)CC2)cc1`, the B-score is reported as 32 (active). In the case of `Cc1ncc([N+](=O)[O-])n1CCOC(=O)c1ccc(Br)cc1`, the B-score is reported as “inactive”. `O=C(N/N=C/c1ccc(OCC2COCCO2)cc1)c1ccc(Br)cc1` (centres undefined) was tested, and the B-score was “inactive”. For `Cc1ccc(CN2CCN(/N=C/c3cccnc3)CC2)c(C)c1`, the B-score was 12 (active). `O=C(NNC(=O)C1C2CCC(C2)C1C(=O)O)c1ccc(Cl)cc1` (centres undefined) was tested, and the B-score was “inactive”. `CCOc1ccc(-c2nc(N)ncc2-c2ccccc2OC)c(O)c1` was tested, and the B-score was “inactive”. `CCCCn1c(N)c(N(CC(C)C)C(=O)c2cccc(S(=O)(=O)N3CC(C)OC(C)C3)c2)c(=O)[nH]c1=O` (centres undefined) was tested, and the B-score was “inactive”. With `Cc1[nH][nH]c(=O)c1N=Nc1ccccc1` the B-score was “inactive”. For `CCN1CCN(c2c(Cl)cccc2NC(=O)c2ccc(Br)o2)CC1`, the B-score was 11 (active). `COC(=O)c1cc(S(=O)(=O)N2CCC(C(N)=O)CC2)oc1C` was tested, and the B-score was “inactive”. `Cc1ccc(C(=O)NCCc2nnc(SCC(=O)Nc3cccc(C(=O)O)c3)n2C)cc1` was tested, and the B-score was “inactive”. With `Cc1cc(C(=O)Nc2ccccc2N2CCOCC2)c2ccccc2n1` the B-score was “inactive”. `O=C(NCCN1CCOCC1)c1cc(Sc2cccc(Cl)c2)nc2ccccc12` was tested, and the B-score was “inactive”. In the case of `C=CCSc1nnc(N2C(=O)C(O)=C(C(=O)c3ccco3)C2c2ccc(F)cc2)s1` (centres undefined), the B-score is reported as “inactive”. With `Clc1cccc(Cl)c1OCCOCCNCc1ccccc1` the B-score was “inactive”. For `Cc1ccc(C(=O)COC(=O)c2cccc(N3C(=O)c4c(C)nc5ccccc5c4C3=O)c2)cc1C`, the B-score was “inactive”. In the case of `CN(C)CCOCCOc1ccc(Cl)c2ccccc12`, the B-score is reported as “inactive”. For `CCOC12CC(C)(C)CC(C)(CC3=C1C(=O)CC(C)(C)C3)C2` (centres undefined), the B-score was “inactive”. With `C=CCc1cccc2cc(C(=O)OCC)c(=O)oc12` the B-score was “inactive”. With `O=C(/C=C/c1ccc(OCc2c(F)cccc2Cl)cc1)N1CCOCC1` the B-score was “inactive”. `Cc1ccc(CN2CCN(c3ncccn3)CC2)c(C)c1` was tested, and the B-score was “inactive”. For `COCCCNC(=O)/C=C/c1ccc(OCc2c(F)cccc2Cl)cc1`, the B-score was “inactive”. In the case of `C#CCCCc1nc2ccccc2c(=O)n1N`, the B-score is reported as “inactive”. `CCN1/C(=C\c2ccc3ccccc3[n+]2CC)Sc2cc(C)ccc21` was tested, and the B-score was 13 (active). In the case of `Cc1ccc(NC(=O)c2cnc(SCC(=O)NCC3CCCO3)n(C)c2=O)cc1` (centres undefined), the B-score is reported as “inactive”. `CC(C)c1c(C(=O)N/N=C/c2ccc(-c3ccccc3)cc2)nnn1-c1nonc1N` was tested, and the B-score was “inactive”. With `CCOC(=O)N1CCN(C(=O)c2ccc(S(=O)(=O)Nc3cccc(C(F)(F)F)c3)cc2)CC1` the B-score was “inactive”. `CCCCCCn1cc(C(=O)O)c(=O)c2cc(F)c(N3CCCCC3)cc21` was tested, and the B-score was 12 (active). `O=C(CN1CCN(c2ccccn2)CC1)N1CCc2ccccc21` was tested, and the B-score was “inactive”. In the case of `CCOc1ccc(Nc2nc(Cc3nnc(SCC(=O)NC4CCCC4)n3C)cs2)cc1`, the B-score is reported as “inactive”. `Cc1cccc(Cn2c(SCCO)nc3c2c(=O)n(C)c(=O)n3C)c1` was tested, and the B-score was “inactive”. `CC(C)c1nc(CNC(=O)CC2C(=O)NCCN2Cc2cccc(F)c2F)cs1` (centres undefined) was tested, and the B-score was “inactive”. `CCCc1nc2scc(-c3ccc(C)cc3)c2c(=O)n1N` was tested, and the B-score was “inactive”. With `C/C(=C/c1ccccc1)C(=O)N1CCN(c2ccccc2)CC1` the B-score was “inactive”. For `COC(=O)C1=C(C)NC(=O)CC1c1ccccc1OC` (centres undefined), the B-score was “inactive”. For `NC(=O)C1=C[C@@H](c2csc3ccccc23)C[C@@H](OCc2ccc(CO)cc2)O1`, the B-score was “inactive”. `Cc1cccn2c(=O)c(C=O)c(Nc3ccc(S(N)(=O)=O)cc3)nc12` was tested, and the B-score was “inactive”. With `NC(=O)C1=C[C@H](c2csc3ccccc23)C[C@H](OCc2ccc(CO)cc2)O1` the B-score was “inactive”. With `CCOC(=O)c1ccc(-c2ccc(C(=O)Nc3cccnc3)o2)cc1` the B-score was “inactive”. In the case of `Brc1c(CSc2nncc3ccccc23)nc2ccccn12`, the B-score is reported as “inactive”. With `CCc1ccc2c(c1)C1(NN=C(c3ccccc3)S1)C(=O)N2` (centres undefined) the B-score was 11 (active). In the case of `Cc1cc(-n2nc(C)cc2C)n2nc(C)c(-c3ccccc3)c2n1`, the B-score is reported as “inactive”. For `Cc1nn(CC(=O)Nc2ccc(N(C)C)cc2)c(C)c1[N+](=O)[O-]`, the B-score was “inactive”. With `COc1cc(Cl)c(S(=O)(=O)N2CCN(Cc3ccc4c(c3)OCO4)CC2)cc1Cl` the B-score was 37 (active). For `Oc1cccc(/C=N/Nc2ccc(Cl)nn2)c1O`, the B-score was “inactive”. For `N#Cc1cc([N+](=O)[O-])ccc1NCC1CCCO1` (centres undefined), the B-score was “inactive”. For `c1ccc(Cc2ccc(OCCn3ccnc3)cc2)cc1`, the B-score was “inactive”. In the case of `Cc1ccc(/C=N/NC(=S)Nc2cccc(S(=O)(=O)N(C)C)c2)o1`, the B-score is reported as “inactive”. `O=C(CSc1ccc(-c2ccc(Br)cc2)nn1)NCC1CCCO1` (centres undefined) was tested, and the B-score was “inactive”. `C=CCc1cc(C)ccc1OCCCn1ccnc1` was tested, and the B-score was “inactive”. `Cc1c(C(=O)NCCN2C(=O)S/C(=C\c3cccs3)C2=O)cccc1[N+](=O)[O-]` was tested, and the B-score was “inactive”. In the case of `O=S(=O)(c1ccc(Br)cc1)c1nc(-c2ccccc2)oc1N1CCOCC1`, the B-score is reported as 11 (active). In the case of `COc1ccccc1OCc1ccc(C(=O)N2CCN(C)CC2)o1`, the B-score is reported as “inactive”. For `CC(=O)OCCOCn1cnn2c(=O)c(Br)c(C)nc12`, the B-score was “inactive”. For `COc1ccccc1N(C)S(=O)(=O)c1ccc(C(=O)NC2CCCCCC2)cc1`, the B-score was “inactive”. `Cc1ccc(CN2CCN(/N=C/c3ccco3)CC2)c(C)c1` was tested, and the B-score was “inactive”. With `Cc1ccc(C)c(CN2CCC(CNC(=O)Nc3ccc(C)c(F)c3)CC2)c1` the B-score was 10 (active). With `N=c1c2c3c(sc2ncn1N)CCCCC3` the B-score was 10 (active). `CCc1c(C)nc(N)n2c(SCC(=O)NC3CCCCC3)nnc12` was tested, and the B-score was “inactive”. In the case of `Cc1cccc(CN2CCC(CNC(=O)Nc3ccc(F)c(Cl)c3)CC2)c1`, the B-score is reported as “inactive”. `COc1ccc(S(=O)(=O)NC(C)c2ccccc2)cc1C(=O)N1CCCCC1` (centres undefined) was tested, and the B-score was “inactive”. For `COC(C[C@H](O)CC(=O)COCc1ccccc1)OC`, the B-score was “inactive”. `CC(=C1C(=O)c2ccccc2C1=O)N1CCN(c2ccccn2)CC1` was tested, and the B-score was “inactive”. In the case of `O=C(CN1CCN(Cc2ccccc2)CC1)Nc1ccc(F)c(F)c1`, the B-score is reported as “inactive”. With `CCOC(=O)C1CCCN(CCSc2ccc(C)cc2)C1` (centres undefined) the B-score was “inactive”. In the case of `CCOc1ccc(Br)cc1S(=O)(=O)Nc1ccc(C(=O)OC(C)C(=O)N(C)c2ccccc2)cc1` (centres undefined), the B-score is reported as “inactive”. For `CCn1c(O)c(N=NC(=O)c2cccc(S(=O)(=O)N3CCCCC3)c2)c2ccccc21`, the B-score was 15 (active). `N=c1c2c3c(sc2ncn1N)CCCC3` was tested, and the B-score was “inactive”. `COC(=O)c1ccccc1N=Nc1c(C)[nH][nH]c1=O` was tested, and the B-score was 59 (active). With `CCC(C)(C)NC(=O)c1cc([N+](=O)[O-])ccc1N1CCCCC1` the B-score was “inactive”. For `CCCOc1ccccc1C1CC(=O)Nc2cc3c(cc21)OCO3` (centres undefined), the B-score was 14 (active). With `Cc1[nH]n(-c2ccccc2)c(=O)c1N=Nc1ccccc1C(=O)N1CCCCC1` the B-score was “inactive”. For `COc1cc(NC(=O)NCC2CCN(Cc3ccc(C)cc3)CC2)cc(OC)c1OC`, the B-score was “inactive”. For `Cc1cc(NC(=O)CCN2CCN(Cc3ccccc3)CC2)ccc1Br`, the B-score was 20 (active). With `CC1CN(CCOc2ccccc2[N+](=O)[O-])CC(C)O1` (centres undefined) the B-score was “inactive”. `O=S(=O)(NCCc1ccccc1)c1ccccc1` was tested, and the B-score was “inactive”. `NC(N)=N/N=C/c1ccc(Cl)c([N+](=O)[O-])c1` was tested, and the B-score was 16 (active). `CC(=O)Nc1ccc(N2CCOCC2)c(C(=O)Nc2cccc(C)c2)c1` was tested, and the B-score was “inactive”. In the case of `O=C1c2ccccc2C(=O)c2c1cccc2N1CCN(CCO)CC1`, the B-score is reported as “inactive”. In the case of `COc1nc(NC2CCCCC2)nc(N2CCCCCC2)n1`, the B-score is reported as “inactive”. With `Cc1c(-c2nn(C)c(=O)c3ccccc23)oc2ccc(F)cc2c1=O` the B-score was “inactive”. With `CC(C)Oc1ccc(CC(=O)NNC(=S)Nc2ccc(Br)cc2)cc1` the B-score was “inactive”. `CN1CCN(c2cc3c(cc2F)c(=O)c(C(=O)O)cn3CCF)CC1` was tested, and the B-score was “inactive”. For `O=C(Nc1cccc(Cl)c1N1CCOCC1)c1ccc2c(c1)OCCO2`, the B-score was “inactive”. `Fc1ccccc1/C=N/Nc1cc(N2CCCCC2)ncn1` was tested, and the B-score was “inactive”. `COC(=O)c1cc(N2CCNCC2)nc2ccccc12` was tested, and the B-score was 39 (active). For `CCn1c2ccccc2c2cc(NC(=O)COC(=O)c3cc(S(=O)(=O)N4CCCCC4)ccc3Cl)ccc21`, the B-score was “inactive”. For `CC1CC(C)CN(CCOc2cccc3ccccc23)C1` (centres undefined), the B-score was 11 (active). In the case of `C/C(=N\NC(=O)c1cc(-c2ccc(O)cc2)nc2ccccc12)c1cccnc1`, the B-score is reported as “inactive”. In the case of `COc1cc2c(C(=O)N3CCN(C)CC3)c(CSc3ccccc3)n(C)c2cc1Br`, the B-score is reported as 18 (active). `COc1ccc(OC)c(S(=O)(=O)N2CCCC(C(=O)NCCc3ccccc3)C2)c1` (centres undefined) was tested, and the B-score was “inactive”. For `Oc1c(Br)cccc1/C=N/Nc1c(F)c(F)c(F)c(F)c1F`, the B-score was 11 (active). With `CC(=O)c1ccc(N2CCN(S(=O)(=O)c3ccc4c(c3)CC(=O)N4C)CC2)cc1` the B-score was “inactive”. For `O=C(CN1CCN(c2ncc(C(F)(F)F)cc2Cl)CC1)Nc1ccc2c(c1)OCO2`, the B-score was 10 (active). In the case of `Brc1ccccc1/C=N/Nc1nc2ccccc2o1`, the B-score is reported as “inactive”. With `COc1ccccc1NC(=O)c1cc(Cl)nc2ccccc12` the B-score was “inactive”. For `CC(NS(=O)(=O)c1ccc(Br)cc1)C(=O)NCC1CCCO1` (centres undefined), the B-score was “inactive”. `C/C(=N/NC(=O)CCc1ccccc1)c1ccco1` was tested, and the B-score was “inactive”. `COC(=O)C1=C(C)NC2=C(C(=O)c3ccccc32)C1c1ccc(-c2ccc(C(=O)O)cc2)o1` (centres undefined) was tested, and the B-score was 16 (active). In the case of `O=C(/C=C/c1ccc(Cl)c([N+](=O)[O-])c1)c1ccc(O)cc1`, the B-score is reported as “inactive”. For `Cc1cc2cc3c(N)[nH]nc3nc2cc1C`, the B-score was 11 (active). With `CC(=O)Nc1ccc(C(=O)CSc2nnc(Cc3ccccc3)o2)cc1` the B-score was “inactive”.
